High-throughput results as filed in PubChem.
3CLpro inhibitor = SARS-CoV 3CLpro protease inhibition; recombinant SARS-CoV 3CLpro, quenched FRET peptide cleavage; inhibition, % at 6 µM; 0.14% of 290,000 active; AID 1706; in the data active = inhibition above about 12%
Autofluor counter = counter-screen for toxin protease inhibitors: compound fluorescence. fluorescence intensity (no concentration beside the values). 3.1% of 360,000 active. compound autofluorescence counterscreen, microsphere flow cytometry; stronger effect = higher value. AID 624483; in the data active = fluorescence intensity above about 16000; inconclusive = no clear call, values can overlap the other calls
BoNT-F LC inh = blocks Botulinum neurotoxin F light chain protease. Multiplex microsphere protease cleavage assay, flow cytometry. inhibition, % at 10 µM. 0.22% of 360,000 active. AID 588497; in the data active = inhibition above about 35%, passing the limit was not always enough; inconclusive = no clear call, values can overlap the other calls
Anthrax LF inh2 = inhibitors of Bacillus anthracis lethal factor protease | P15917 | multiplex microsphere protease cleavage assay, LF | inhibition, % at 10 µM | 0.12% of 360,000 active
Target sequence (P15917 whole entry, looked up): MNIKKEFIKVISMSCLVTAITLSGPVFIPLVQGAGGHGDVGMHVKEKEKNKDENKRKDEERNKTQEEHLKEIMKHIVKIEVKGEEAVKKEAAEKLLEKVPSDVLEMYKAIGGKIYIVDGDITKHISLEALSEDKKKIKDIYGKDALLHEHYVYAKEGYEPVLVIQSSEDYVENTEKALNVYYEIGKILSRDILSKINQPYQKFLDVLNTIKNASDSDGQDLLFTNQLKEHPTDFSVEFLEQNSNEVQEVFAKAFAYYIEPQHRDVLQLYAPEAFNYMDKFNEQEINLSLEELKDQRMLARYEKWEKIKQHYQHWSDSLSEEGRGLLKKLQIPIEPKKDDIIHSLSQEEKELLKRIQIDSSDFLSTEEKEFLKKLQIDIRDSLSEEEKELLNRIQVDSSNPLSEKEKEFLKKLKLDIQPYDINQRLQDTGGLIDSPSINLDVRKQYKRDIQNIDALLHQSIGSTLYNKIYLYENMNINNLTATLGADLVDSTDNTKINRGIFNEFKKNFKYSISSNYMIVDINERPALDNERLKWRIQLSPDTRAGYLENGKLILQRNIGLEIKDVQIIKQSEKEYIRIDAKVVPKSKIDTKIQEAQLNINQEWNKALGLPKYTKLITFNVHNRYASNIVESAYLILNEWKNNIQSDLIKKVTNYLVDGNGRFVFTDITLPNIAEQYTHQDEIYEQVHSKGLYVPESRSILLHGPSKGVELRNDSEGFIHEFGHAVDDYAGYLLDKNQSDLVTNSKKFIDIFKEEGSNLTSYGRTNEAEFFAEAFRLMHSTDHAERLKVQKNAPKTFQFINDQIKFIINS
BoNT-A LC inh2 = inhibitors of Botulinum neurotoxin A light chain protease; multiplex microsphere protease substrate cleavage, flow cytometry; inhibition, % at 10 µM; 0.17% of 360,000 active; AID 588499
VHR inh abs = blocks human VHR1 dual specificity phosphatase; 0.52% of 290,000 active; P51452; inhibition, % at 13.3 µM; recombinant VHR phosphatase, pNPP absorbance; in the data active = inhibition above about 50%
Numbers stand for hits; 0 = inactive; ? = inconclusive; - = no result shown. In the library only some 3.9% were active in any assay of this set; here they are far more common. Rule as the data show it, unless noted: active = inhibition above about 30%; inconclusive = no clear call, values can overlap the other calls; inactive = below that.

SMILES	3CLpro inhibitor	Autofluor counter	BoNT-F LC inh	Anthrax LF inh2	BoNT-A LC inh2	VHR inh abs
Cc1ccnc(NC(=O)c2cc(-n3cnnc3)ccc2Cl)c1	0	22908	0	0	?	0
Cc1ccc(S(=O)(=O)NC(=O)Nc2ccc(N(C)C)cc2)cc1	0	0	0	0	0	52
CCOc1ccc(NC(=O)COC(=O)Cn2cnnn2)cc1OCC	0	23264	0	0	0	0
O=C(CCN1C(=O)S/C(=C\c2ccccc2)C1=O)NC1CCS(=O)(=O)C1 (configuration not stated)	0	0	0	0	0	0
O=C(Nc1ccn(Cc2c(F)c(F)cc(F)c2F)n1)c1cccc(Cn2cc([N+](=O)[O-])cn2)c1	0	23743	0	0	0	0
NC(=O)CNC1CC(=O)N(CCc2ccccc2)C1=O (configuration not stated)	0	23483	0	0	0	0
COc1ccc(S(=O)(=O)N2CCC(C(=O)NCCC(=O)Nc3ccc(Cl)cc3)CC2)cc1	0	0	0	0	0	57
CCOc1ccccc1NC(=O)CC1Nc2ccccc2NC1=O (configuration not stated)	0	0	0	0	0	0
Cc1ccc(C)c(Cc2c(C)nc3c(C(=O)N4CCOCC4)cnn3c2C)c1	0	22707	0	0	0	0
O=C1C(Cc2ccccc2)Nc2ncnc(N3CCCCC3)c2N1Cc1ccc(Cl)cc1 (configuration not stated)	-	0	0	0	0	-
O=C(O)/C=C/C(=O)NNC(=O)c1ccccc1Br	0	20690	0	0	0	0
O=C(NCc1cccc(C(F)(F)F)c1)c1csc([C@@H]2O[C@H](CO)[C@H](O)[C@H](O)[C@H]2O)n1	-	0	0	0	0	-
COc1cc(CN2CCC(C(=O)NC3CCCC3)CC2)cc(Br)c1O	0	23761	0	0	0	0
CCc1nnc2sc(-c3ccc(NC(=O)c4ccco4)cc3)nn12	0	16661	0	0	0	0
CCOP(=O)(OCC)/C(C#N)=C/c1cc(OC)ccc1OC	0	0	0	0	0	52.4
CSc1ccccc1OCc1cc(C(=O)NC2CCc3ccccc32)no1 (configuration not stated)	0	0	0	0	0	51.3
COc1ccccc1N=c1oc2c(OC)cccc2cc1C(=O)NCc1ccco1	0	20264	0	0	0	0
COc1ccc(-c2nn3c(C4CCCCC4)nnc3s2)cc1OC	0	16665	0	0	0	0
CC(=O)Oc1ccc(Cn2c(C)c(C(=O)NCc3ccccc3C(F)(F)F)sc2=O)cc1	-	0	0	0	0	-
COc1cc(C)c(CN2CCN(c3ccccc3)CC2)cc1C	0	17583	0	0	0	0
CCC(=O)N(C)/C=C1\Sc2ccccc2C1=O	0	0	0	0	0	0
O=C(COC(=O)c1nc(Cl)ccc1Cl)Nc1cccc(S(=O)(=O)N2CCOCC2)c1	-	0	0	0	0	-
CCC(C)(C(=O)NC1CCCCC1)N(Cc1ccco1)C(=O)c1cnccn1 (configuration not stated)	0	16804	0	0	0	0
Cc1nc2oc3c(NCC4CCCO4)ncnc3c2c2c1COC(C)(C)C2 (configuration not stated)	0	22824	0	0	0	0
Nc1nc(CSc2ncn(-c3ccccc3)n2)cs1	0	22447	0	0	0	0
SMILES	3CLpro inhibitor	Autofluor counter	BoNT-F LC inh	Anthrax LF inh2	BoNT-A LC inh2	VHR inh abs
N#Cc1ccc(OCC(=O)OCC(=O)Nc2sccc2C(N)=O)cc1	-	0	0	0	0	-
O=[N+]([O-])c1cccc(NC(=S)N2CCOCC2)c1	0	0	0	0	0	0
COc1ccc(NS(=O)(=O)c2ccc(NS(C)(=O)=O)cc2)cc1	0	0	0	0	0	0
Cc1[nH]c(=O)[nH]c(=O)c1S(=O)(=O)Nc1cccc([N+](=O)[O-])c1C	0	0	0	0	0	0
COC(=O)c1cc(C(=O)c2cc(Cl)ccc2O)coc1=N	0	0	0	0	0	0
Cn1nc(CC(=O)NC2CCCCC2)c2ccccc2c1=O	0	23933	0	0	0	0
COc1ccc(CNC2CCCc3ccccc32)c(OC)c1 (configuration not stated)	0	0	?	0	?	0
COc1ccc(CNC(=O)CN2C(=O)C3CCCN3c3ncc(Cl)cc32)cc1 (configuration not stated)	0	21975	0	0	?	0
COc1ccc(NC(=O)c2ocnc2C)cc1OC	0	0	0	0	0	0
CCC(C)[C@H](NC(=O)N1CC(=O)Nc2ccccc21)C(=O)Nc1nccs1 (some centres not stated)	0	0	0	0	0	52
CCCCCCOc1ccc(C(=O)O)cc1	0	0	0	0	0	0
CCOC(=O)N1CCC(NC(=O)C2CCN(S(=O)(=O)c3cnc[nH]3)CC2)CC1	0	0	0	0	0	0
O=C(/C=C/c1cccc(Cl)c1)NCc1cccs1	0	21424	0	0	0	0
Cc1occc1-c1nnc(SCC(=O)Nc2ccccn2)o1	0	0	0	0	0	0
Cc1cc(O)ccc1N=Cc1c(C(F)(F)F)[nH][nH]c1=O	0	0	0	0	0	0
CC1(C(=O)NS(=O)(=O)c2cccc(F)c2)CCN1C(=O)CC1CCCC1 (configuration not stated)	-	0	0	0	0	-
COc1ccc(-n2c(C)cc(/C=C3\SC(=S)N(Cc4ccco4)C3=O)c2C)cc1	0	0	0	0	0	0
O=C(/C=C/c1ccc(-c2ccccc2[N+](=O)[O-])o1)c1ccc(Br)cc1	0	21485	0	0	?	0
CCN(CC)C(=O)CSc1nnc(-c2ccccc2)n1-c1ccccc1	0	0	0	0	0	0
CN(Cc1c(C(=O)N/N=C/c2ccc(O)cc2)nnn1-c1nonc1N)c1ccccc1	0	0	0	0	0	0
CC1(C(=O)NS(=O)(=O)c2cccc(F)c2)CCN1C(=O)c1cccc(F)c1 (configuration not stated)	-	0	0	0	0	-
Clc1cccc(-c2nc(NCc3cccnc3)c3ccccc3n2)c1	0	17205	0	0	0	0
COc1ccccc1Oc1ccc(S(=O)(=O)N2CCCC2)cc1	0	23093	0	0	0	0
CC(=O)N1CCc2cc(NC(=O)c3ccc(C)cc3)ccc21	0	21491	0	0	0	0
Nc1nc(Cn2nnc(-c3ccccc3Cl)n2)nc(N2CCOCC2)n1	0	23188	0	0	?	0
Cc1onc(-c2c(F)cccc2Cl)c1C(=O)NC1=NCCS1	0	0	0	0	0	0
